In the supplement of paper PMC10849652:
About 8,800 targets were measured; listed, in parts, are those with a hit and a random draw of the rest. About 0.5% of all pairs of compound and target were hits.

Assays:
Assay in all cases: log2 fold change, soluble protein after heating vs DMSO (PISA); higher = thermal stabilisation; K562 lysate, 10 uM; active = over 0.2 and 3.5 SD of the protein, either way, in both replicates (recomputed)
[1] = compound: C1=CC=C(C=C1)[C@H](COC2=CC3=C(C=C2)NC(=O)N3)NC(=O)C4=CC=CN(C4=O)CC5=CC(=C(C=C5)F)F
Method in brief: (§1)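 Log-two fold change in thermal stability relative to solvent controls is reported from duplicates. For each sample, crude K562 extract from dounce-homogenised pellets in PBS pH 7.4 with 1 mM MgCl2, at 1 mg/mL protein, was treated with 10 μM compound for 30 min. Aliquots heated for 3 min across 48°C-58°C were pooled, brought to 0.5% NP-40 at 4°C and cleared at 21,000xg for 90 min. The supernatant was quantified by TMTpro 16plex LC-MS/MS with channel sums equalised.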

[2] = compound: CC1=C(SC2=C1C(=N[C@H](C3=NN=C(N32)C)CC(=O)N)C4=CC=C(C=C4)Cl)C
Method in brief: as §1

[3] = compound: CC1=C2C(=CC=C1)N=C(N(C2=O)C3=CC=CC=C3C)CN4C=NC5=C(N=CN=C54)N
Method in brief: as §1

[4] = compound: Cc1sc2c(c1C)C(c1ccc(Cl)cc1)=N[C@@H](CC(=O)OC(C)(C)C)c1nnc(C)n1-2
Method in brief: as §1

[5] = compound: c1ccc([C@@H]2C[C@H]2NC2CCNCC2)cc1
Method in brief: as §1

Measured: log2 fold change

DSTN (UniProt P60981)
Sequence of UniProt P60981 (P60981 whole entry, looked up): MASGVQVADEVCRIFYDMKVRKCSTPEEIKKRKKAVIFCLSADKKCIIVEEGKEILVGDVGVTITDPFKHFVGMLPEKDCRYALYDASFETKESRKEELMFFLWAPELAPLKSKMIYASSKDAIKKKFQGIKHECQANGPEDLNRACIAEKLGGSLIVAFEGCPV
inactive: [1] 0.043 | [2] -0.051 | [3] -0.016 | [4] 0.018 | [5] -0.06

GEMIN2 (UniProt O14893)
inactive: [1] -0.009 | [2] 0.01 | [3] -0.023 | [4] 0.015 | [5] -0.043

FANCD2 isoform 1 (UniProt Q9BXW9)
inactive: [1] -0.002 | [2] 0.039 | [3] 0.012 | [4] -0.018 | [5] -0.054

EEF1A1, A0A087WVQ9
inactive: [1] -0.053 | [2] 0.093 | [3] -0.042 | [4] -0.001 | [5] 0.049

ENO1 isoform 2 (UniProt P06733)
inactive: [1] 0.068 | [2] -0.145 | [3] 0.033 | [4] -0.062 | [5] -0.143

EXOC6 (UniProt Q8TAG9)
Sequence of UniProt Q8TAG9 (Q8TAG9 whole entry, looked up): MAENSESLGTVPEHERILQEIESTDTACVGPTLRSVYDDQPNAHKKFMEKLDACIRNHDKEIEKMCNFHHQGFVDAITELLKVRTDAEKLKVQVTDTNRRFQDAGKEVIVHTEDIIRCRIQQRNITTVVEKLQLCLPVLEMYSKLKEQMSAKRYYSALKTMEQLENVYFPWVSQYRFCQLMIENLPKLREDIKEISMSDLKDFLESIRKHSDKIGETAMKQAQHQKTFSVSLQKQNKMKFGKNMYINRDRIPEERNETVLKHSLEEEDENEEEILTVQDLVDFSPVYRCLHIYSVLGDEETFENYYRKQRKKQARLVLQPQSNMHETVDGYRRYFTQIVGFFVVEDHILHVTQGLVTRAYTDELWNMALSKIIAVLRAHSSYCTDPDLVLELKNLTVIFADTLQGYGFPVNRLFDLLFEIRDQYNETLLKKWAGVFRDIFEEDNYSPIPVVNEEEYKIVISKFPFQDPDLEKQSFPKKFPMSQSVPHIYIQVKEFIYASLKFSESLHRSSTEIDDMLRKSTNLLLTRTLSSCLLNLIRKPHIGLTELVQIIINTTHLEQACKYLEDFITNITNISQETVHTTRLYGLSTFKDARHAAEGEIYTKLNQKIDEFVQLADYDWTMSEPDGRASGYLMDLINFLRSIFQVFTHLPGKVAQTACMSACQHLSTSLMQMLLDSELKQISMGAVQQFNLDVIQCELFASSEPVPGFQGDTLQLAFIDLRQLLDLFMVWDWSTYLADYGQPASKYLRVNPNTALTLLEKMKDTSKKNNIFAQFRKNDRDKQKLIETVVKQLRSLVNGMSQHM
inactive: [1] -0.035 | [2] -0.022 | [3] -0.006 | [4] 0.037 | [5] 0.151

FUBP3 (UniProt Q96I24)
inactive: [1] -0.052 | [2] 0.019 | [3] -0.007 | [4] -0.01 | [5] 0.011

EIF2B5 (UniProt Q13144)
Sequence of UniProt Q13144 (Q13144 whole entry, looked up): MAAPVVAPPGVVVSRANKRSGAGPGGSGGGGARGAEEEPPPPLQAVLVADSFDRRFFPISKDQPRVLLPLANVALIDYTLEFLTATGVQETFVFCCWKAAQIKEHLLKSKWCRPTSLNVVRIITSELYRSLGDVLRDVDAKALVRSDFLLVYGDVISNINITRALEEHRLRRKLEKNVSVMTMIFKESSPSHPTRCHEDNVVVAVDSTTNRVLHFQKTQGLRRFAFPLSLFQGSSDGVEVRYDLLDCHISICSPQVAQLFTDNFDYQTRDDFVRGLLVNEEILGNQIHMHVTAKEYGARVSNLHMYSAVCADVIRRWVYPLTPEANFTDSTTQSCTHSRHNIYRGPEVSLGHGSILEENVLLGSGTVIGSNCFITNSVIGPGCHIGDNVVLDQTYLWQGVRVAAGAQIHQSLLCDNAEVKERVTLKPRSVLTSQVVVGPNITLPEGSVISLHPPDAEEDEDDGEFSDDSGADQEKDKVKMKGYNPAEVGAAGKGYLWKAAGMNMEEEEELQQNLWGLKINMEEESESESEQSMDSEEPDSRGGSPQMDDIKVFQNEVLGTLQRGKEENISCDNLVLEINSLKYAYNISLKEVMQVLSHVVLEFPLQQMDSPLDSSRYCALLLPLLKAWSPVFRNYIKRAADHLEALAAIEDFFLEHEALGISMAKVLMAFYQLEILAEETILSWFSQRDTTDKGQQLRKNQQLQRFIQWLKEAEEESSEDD
inactive: [1] -0.03 | [2] 0.007 | [3] 0.019 | [4] 0.023 | [5] 0.017

FYCO1 isoform 4 (UniProt Q9BQS8)
inactive: [1] 0.01 | [2] 0.037 | [3] 0.03 | [4] 0.023 | [5] -0.1

GABPB1 (UniProt Q06547)
inactive: [1] 0.044 | [2] -0.013 | [3] -0.04 | [4] -0.001 | [5] 0.132

GEMIN5 (UniProt Q8TEQ6)
Sequence of UniProt Q8TEQ6 (Q8TEQ6 whole entry, looked up): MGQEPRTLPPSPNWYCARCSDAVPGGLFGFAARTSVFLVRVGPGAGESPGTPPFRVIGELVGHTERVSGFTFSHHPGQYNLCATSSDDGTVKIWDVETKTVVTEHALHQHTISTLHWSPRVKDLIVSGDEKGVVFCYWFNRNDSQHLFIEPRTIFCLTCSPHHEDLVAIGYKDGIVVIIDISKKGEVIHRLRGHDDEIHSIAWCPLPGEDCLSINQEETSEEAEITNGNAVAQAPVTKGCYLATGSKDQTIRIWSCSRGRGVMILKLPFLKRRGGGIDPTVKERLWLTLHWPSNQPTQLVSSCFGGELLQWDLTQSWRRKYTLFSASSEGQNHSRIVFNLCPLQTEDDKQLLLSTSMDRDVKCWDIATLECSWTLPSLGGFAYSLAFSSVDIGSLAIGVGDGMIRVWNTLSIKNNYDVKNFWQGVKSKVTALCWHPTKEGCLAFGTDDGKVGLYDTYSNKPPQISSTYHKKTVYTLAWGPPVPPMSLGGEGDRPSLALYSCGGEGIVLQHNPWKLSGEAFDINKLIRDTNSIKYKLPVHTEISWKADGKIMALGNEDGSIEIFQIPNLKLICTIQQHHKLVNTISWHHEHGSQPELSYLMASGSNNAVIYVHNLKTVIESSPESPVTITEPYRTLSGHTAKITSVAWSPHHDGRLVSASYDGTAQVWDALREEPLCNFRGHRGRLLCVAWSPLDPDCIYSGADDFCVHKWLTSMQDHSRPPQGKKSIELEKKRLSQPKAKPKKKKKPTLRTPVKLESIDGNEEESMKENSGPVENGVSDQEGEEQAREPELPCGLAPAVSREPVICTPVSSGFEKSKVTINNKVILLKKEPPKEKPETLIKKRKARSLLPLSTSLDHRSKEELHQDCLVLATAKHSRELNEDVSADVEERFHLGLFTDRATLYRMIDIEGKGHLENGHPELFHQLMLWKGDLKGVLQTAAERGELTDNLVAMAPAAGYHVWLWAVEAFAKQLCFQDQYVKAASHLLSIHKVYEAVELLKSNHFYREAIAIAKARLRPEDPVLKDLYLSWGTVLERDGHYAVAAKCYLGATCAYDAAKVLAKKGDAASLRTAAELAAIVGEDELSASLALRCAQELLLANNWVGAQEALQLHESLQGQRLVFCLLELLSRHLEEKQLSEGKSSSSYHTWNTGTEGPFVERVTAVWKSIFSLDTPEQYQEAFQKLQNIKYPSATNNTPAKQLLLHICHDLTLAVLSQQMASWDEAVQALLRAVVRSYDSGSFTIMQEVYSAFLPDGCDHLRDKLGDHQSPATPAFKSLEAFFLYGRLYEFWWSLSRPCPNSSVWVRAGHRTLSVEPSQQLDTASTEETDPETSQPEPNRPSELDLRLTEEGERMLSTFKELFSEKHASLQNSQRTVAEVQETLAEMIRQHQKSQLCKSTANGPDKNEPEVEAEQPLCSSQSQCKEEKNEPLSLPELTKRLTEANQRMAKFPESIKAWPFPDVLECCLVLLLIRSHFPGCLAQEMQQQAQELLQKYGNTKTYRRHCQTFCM
inactive: [1] -0.015 | [2] 0.025 | [3] 0.016 | [4] -0.002 | [5] 0.036

FASTKD5 (UniProt Q7L8L6)
inactive: [1] -0.168 | [2] -0.056 | [3] -0.024 | [4] -0.002 | [5] 0.133

FKBP8 isoform 2 (UniProt Q14318)
inactive: [1] -0.061 | [2] 0.012 | [3] -0.023 | [4] -0.084 | [5] 0.043

FAM118B (UniProt Q9BPY3)
inactive: [1] -0.025 | [2] -0.062 | [3] -0.01 | [4] -0.018 | [5] 0.01

ENGASE (UniProt Q8NFI3)
Sequence of UniProt Q8NFI3 (Q8NFI3 whole entry, looked up): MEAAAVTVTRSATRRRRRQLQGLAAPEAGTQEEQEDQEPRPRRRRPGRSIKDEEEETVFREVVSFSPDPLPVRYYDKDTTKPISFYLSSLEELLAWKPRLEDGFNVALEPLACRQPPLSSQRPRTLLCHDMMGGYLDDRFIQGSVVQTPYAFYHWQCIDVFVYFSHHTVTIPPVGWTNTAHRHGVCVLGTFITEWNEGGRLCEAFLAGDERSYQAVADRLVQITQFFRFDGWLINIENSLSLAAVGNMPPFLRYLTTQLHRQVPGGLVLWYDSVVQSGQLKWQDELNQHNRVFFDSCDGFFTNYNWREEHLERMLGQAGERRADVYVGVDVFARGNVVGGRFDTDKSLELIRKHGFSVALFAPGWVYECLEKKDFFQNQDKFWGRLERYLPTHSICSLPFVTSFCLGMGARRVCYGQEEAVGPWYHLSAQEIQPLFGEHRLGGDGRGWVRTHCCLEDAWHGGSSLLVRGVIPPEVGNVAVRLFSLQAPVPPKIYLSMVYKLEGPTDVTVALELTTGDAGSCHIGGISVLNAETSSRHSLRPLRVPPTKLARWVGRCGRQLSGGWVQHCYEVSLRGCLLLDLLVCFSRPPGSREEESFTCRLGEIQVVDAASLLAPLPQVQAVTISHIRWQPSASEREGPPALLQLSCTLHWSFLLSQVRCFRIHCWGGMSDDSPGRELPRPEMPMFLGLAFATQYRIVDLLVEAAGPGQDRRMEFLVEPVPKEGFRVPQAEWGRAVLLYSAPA
inactive: [1] 0.042 | [2] 0.017 | [3] 0.038 | [4] 0.017 | [5] -0.023

ESRRA (UniProt P11474)
inactive: [1] 0.204 | [2] -0.018 | [3] 0.029 | [4] 0.046 | [5] 0.264

GART (UniProt P22102)
Sequence of UniProt P22102 (P22102 whole entry, looked up): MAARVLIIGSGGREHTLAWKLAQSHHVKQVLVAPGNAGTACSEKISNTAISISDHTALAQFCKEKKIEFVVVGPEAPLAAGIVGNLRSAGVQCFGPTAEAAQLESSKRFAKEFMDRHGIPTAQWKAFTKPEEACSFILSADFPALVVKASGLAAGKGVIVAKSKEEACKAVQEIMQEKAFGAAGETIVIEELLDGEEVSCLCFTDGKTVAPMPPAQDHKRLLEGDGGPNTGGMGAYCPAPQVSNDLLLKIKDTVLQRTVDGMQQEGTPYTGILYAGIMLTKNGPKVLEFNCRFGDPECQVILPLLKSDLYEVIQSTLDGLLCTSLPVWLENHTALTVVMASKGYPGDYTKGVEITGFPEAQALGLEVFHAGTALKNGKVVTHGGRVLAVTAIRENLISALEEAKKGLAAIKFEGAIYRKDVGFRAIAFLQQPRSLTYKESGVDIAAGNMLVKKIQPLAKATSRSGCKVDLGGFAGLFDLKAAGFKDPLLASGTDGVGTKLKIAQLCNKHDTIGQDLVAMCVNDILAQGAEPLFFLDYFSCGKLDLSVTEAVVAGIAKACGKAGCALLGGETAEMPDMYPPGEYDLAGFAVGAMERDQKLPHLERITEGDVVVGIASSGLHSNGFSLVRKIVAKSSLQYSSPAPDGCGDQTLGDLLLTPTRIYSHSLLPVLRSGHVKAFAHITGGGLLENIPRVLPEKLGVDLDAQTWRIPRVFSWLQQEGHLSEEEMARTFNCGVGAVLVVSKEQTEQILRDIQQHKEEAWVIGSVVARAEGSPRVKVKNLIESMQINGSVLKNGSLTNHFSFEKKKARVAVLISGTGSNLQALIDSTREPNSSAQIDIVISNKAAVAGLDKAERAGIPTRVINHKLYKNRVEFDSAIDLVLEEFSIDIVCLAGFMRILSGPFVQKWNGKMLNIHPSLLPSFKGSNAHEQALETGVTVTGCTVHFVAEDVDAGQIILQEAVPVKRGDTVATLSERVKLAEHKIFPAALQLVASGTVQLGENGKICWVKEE
inactive: [1] -0.04 | [2] 0.047 | [3] 0.011 | [4] 0.057 | [5] 0.042

EWSR1 isoform 5 (UniProt Q01844)
inactive: [1] 0.047 | [2] -0.024 | [3] -0.012 | [4] 0.053 | [5] 0.002

GATAD2A isoform 3 (UniProt Q86YP4)
inactive: [1] -0.01 | [2] -0.006 | [3] 0.032 | [4] -0.015 | [5] 0.036

G6PD isoform 2 (UniProt P11413)
inactive: [1] 0.023 | [2] -0.002 | [3] 0.011 | [4] 0.053 | [5] 0.075

GAMT (UniProt Q14353)
inactive: [1] -0.025 | [2] -0.083 | [3] -0.002 | [4] 0.114 | [5] 0.005

GCN1 (UniProt Q92616)
inactive: [1] -0.046 | [2] 0.003 | [3] 0.019 | [4] 0.035 | [5] 0.063

ERCC4 (UniProt Q92889)
active: [5] -0.305
inactive: [1] -0.038 | [2] 0.036 | [3] 0.043 | [4] -0.008

EXOC2 (UniProt Q96KP1)
inactive: [1] -0.01 | [2] -0.018 | [3] -0.013 | [4] -0.019 | [5] 0.063
